Reference: PubChem BioAssay AID488815 (Broad Institute, 2010)
Potency and affinity values are given separately. Inconclusive results are not listed. A call without a number means that no potency is given here. The source made the active and inactive calls. How the calls were made is not given here.

Molecular target: CAAX prenyl protease 1 (Saccharomyces cerevisiae (strain ATCC 204508 / S288c)) (UniProt P47154)
Assay: Ste24 protease inhibitors, dose response, biochemical, S. cerevisiae, plate reader, cherry-pick (AID 488815)

Chain of CAAX prenyl protease 1 (Saccharomyces cerevisiae (strain ATCC 204508 / S288c)) (P47154 whole entry, looked up): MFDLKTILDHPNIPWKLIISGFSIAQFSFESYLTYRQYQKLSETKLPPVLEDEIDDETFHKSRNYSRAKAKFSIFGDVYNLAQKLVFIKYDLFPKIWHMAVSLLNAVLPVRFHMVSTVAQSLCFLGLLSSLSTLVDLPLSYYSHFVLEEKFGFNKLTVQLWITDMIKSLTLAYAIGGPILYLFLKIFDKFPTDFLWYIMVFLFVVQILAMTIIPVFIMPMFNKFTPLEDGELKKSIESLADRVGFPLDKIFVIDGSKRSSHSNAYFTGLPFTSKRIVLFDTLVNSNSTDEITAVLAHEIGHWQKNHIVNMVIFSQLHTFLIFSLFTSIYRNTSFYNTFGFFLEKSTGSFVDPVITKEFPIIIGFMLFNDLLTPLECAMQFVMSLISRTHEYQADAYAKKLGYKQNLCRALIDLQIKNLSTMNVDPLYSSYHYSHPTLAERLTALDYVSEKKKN

Question: Which outcome does the source give for `O=C(CCNC(=O)N1CC(=O)Nc2ccccc21)NCCc1cccc(F)c1` here?
Answer: Its outcome is “inactive”.

Question: How did the outcome turn out when `CCOc1ccc(OCC)c(NC(=O)c2nnn(CC(=O)Nc3cc(C)cc(C)c3)c2N)c1` was run?
Answer: Its outcome is “inactive”.

Question: How did the outcome turn out when `CC(C)CNC(=O)COc1cccc(C(=O)NCc2ccccc2)c1` was run?
Answer: Its outcome is “inactive”.

Question: Which outcome does the source give for `COc1ccc(-n2nc(C(=O)NCC(=O)N3CCC(C)CC3)c3ccccc3c2=O)cc1` here?
Answer: Its outcome is “inactive”.

Question: Which outcome does the source give for `COc1ccc2[nH]c(C(=O)NCCCn3ccnc3)cc2c1` here?
Answer: The outcome was “inactive”.

Question: Which outcome does the source give for `COc1ccccc1CC(=O)Nc1ccc2c(C)cc(=O)oc2c1` here?
Answer: The outcome was “inactive”.

Question: With `Cc1ccc(/C=N/NC(=O)c2nnn(-c3nonc3N)c2C(C)C)o1` as the compound, how does the outcome read?
Answer: The outcome was “inactive”.

Question: Which outcome does the source give for `Cc1cc(-c2ccccc2)n2nc(C)c(C#N)c2n1` here?
Answer: Its outcome is “inactive”.

Question: `CCOC(=O)c1ccc(NC(=O)N2CCN(Cc3ccccc3)CC2)cc1` was tested. Which outcome did it give?
Answer: The outcome was “inactive”.

Question: With `O=C(c1cnc(Cl)c(Cl)c1)N1CCC(Cc2ccccc2)CC1` as the compound, how does the outcome read?
Answer: Its outcome is “inactive”.

Question: How did the outcome turn out when `Clc1cccc(CN2CCc3c([nH]c4ccccc34)C2)c1Cl` was run?
Answer: Its outcome is “inactive”.

Question: Which outcome does the source give for `O=C(C(Cc1ccccc1)N1C(=O)c2ccccc2C1=O)N1c2ccccc2CCc2ccccc21` (stereo not drawn) here?
Answer: The outcome was “inactive”.

Question: `Cc1ccc(S(=O)(=O)CC(=O)N2CCN(c3ccccc3F)CC2)cc1` was tested. Which outcome did it give?
Answer: Its outcome is “inactive”.

Question: Which outcome does the source give for `CCCCNC(=S)NNC(=O)CCn1cc(C)cn1` here?
Answer: The outcome was “inactive”.

Question: For `Cc1cccc(-c2nnc(SCc3ccc(C#N)cc3)n2Cc2ccco2)c1`, which outcome is on record?
Answer: Its outcome is “inactive”.

Question: How did the outcome turn out when `CCN1CCN(c2ccc(NC(=O)c3cccc(OCc4ccccc4)c3)cc2)CC1` was run?
Answer: Its outcome is “inactive”.

Question: With `COc1ccccc1/C=C/C=N/NC(=O)CN1CCN(S(=O)(=O)c2ccc(C)cc2)CC1` as the compound, how does the outcome read?
Answer: Its outcome is “inactive”.

Question: With `CSc1ccc(C(=O)C2CCCN(C(=O)c3cccnc3SC)C2)cc1` (stereo not drawn) as the compound, how does the outcome read?
Answer: Its outcome is “inactive”.
